Source: the supplement of paper PMC10849652
About 7,900 targets were measured; listed, in parts, are those with a hit and a random draw of the rest. About 0.6% of all pairs of compound and target were hits. A number with no mark means an inactive call.

How the values were obtained:
Assay in all cases: log2 fold change, soluble protein after heating vs DMSO (PISA); higher = thermal stabilisation; K562 cells, 10 uM, 30 min; active = over 0.2 and 3.5 SD of the protein, either way, in both replicates (recomputed)
IRAK-1-4 Inhibitor I = compound: C1COCCN1CCN2C3=CC=CC=C3N=C2NC(=O)C4=CC(=CC=C4)[N+](=O)[O-] [IRAK-1-4 Inhibitor I]
How it was run: (§1)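 Aliquots of K562 cells (2×10^6 cells/mL) treated with 10 μM compound for 30 min were heated for 3 min over 48°C-58°C. After pooling and extraction in PBS with 0.5% NP-40 at 4°C, soluble protein from a 21,000xg, 90 min spin was quantified by TMTpro 16plex LC-MS/MS with channel sums equalised. Thermal stability is expressed against control samples, from duplicates, as a log2 fold change.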

ibrutinib = compound: C=CC(=O)N1CCC[C@@H](n2nc(-c3ccc(Oc4ccccc4)cc3)c3c(N)ncnc32)C1 [ibrutinib]
How it was run: as §1

[1] = compound: CC(=O)c1cnc2ccc(-c3cc(Cl)c(O)c(Cl)c3)nc2c1N[C@H]1CC[C@H](CN(C)C)CC1
How it was run: as §1

ralimetinib = compound: CC(C)(C)Cn1c(N)nc2ccc(-c3[nH]c(C(C)(C)C)nc3-c3ccc(F)cc3)nc21 [ralimetinib]
How it was run: as §1

[2] = compound: CC(C)(O)CC(=O)NCCn1ccc2ncnc(Nc3ccc(Oc4cccc(C(F)(F)F)c4)c(Cl)c3)c21
How it was run: as §1

[3] = compound: CC(C)C1=C2N=C(C=C(N2N=C1)NCC3=CC=CC=C3)NCCCCCCN
How it was run: as §1

[4] = compound: CC(C)C[C@@H](C=O)NC(=O)[C@H](CC(C)C)NC(=O)[C@H](CC(C)C)NC(=O)OCc1ccccc1
How it was run: as §1

pinometostat = compound: CC(C)N(C[C@H]1O[C@@H](n2cnc3c(N)ncnc32)[C@H](O)[C@@H]1O)[C@H]1C[C@@H](CCc2nc3cc(C(C)(C)C)ccc3[nH]2)C1 [pinometostat]
How it was run: as §1

[5] = compound: CC1=C(C(CC(=O)N1)C2=CC=C(C=C2)C(F)(F)F)C(=O)NC3=C(C=C4C(=C3)C=NN4)F
How it was run: as §1

[6] = compound: CC1=C(C2=C(C=C1)C(=O)C3=CC=CC=C3N2CCCN)C
How it was run: as §1

UniProt Q9C0E8, sequence (Q9C0E8 whole entry, looked up): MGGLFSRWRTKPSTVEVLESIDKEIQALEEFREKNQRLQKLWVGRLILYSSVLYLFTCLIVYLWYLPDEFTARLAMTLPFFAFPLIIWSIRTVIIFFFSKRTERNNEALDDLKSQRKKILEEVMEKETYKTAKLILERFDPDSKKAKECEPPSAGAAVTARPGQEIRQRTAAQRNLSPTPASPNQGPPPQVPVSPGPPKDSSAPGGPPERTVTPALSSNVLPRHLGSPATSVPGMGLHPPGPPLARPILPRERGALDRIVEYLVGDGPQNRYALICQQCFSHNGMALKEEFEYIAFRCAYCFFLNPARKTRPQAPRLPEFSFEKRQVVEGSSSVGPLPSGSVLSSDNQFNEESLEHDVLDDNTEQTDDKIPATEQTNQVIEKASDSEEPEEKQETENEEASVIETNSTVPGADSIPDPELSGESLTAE
UniProt P43361, sequence (P43361 whole entry, looked up): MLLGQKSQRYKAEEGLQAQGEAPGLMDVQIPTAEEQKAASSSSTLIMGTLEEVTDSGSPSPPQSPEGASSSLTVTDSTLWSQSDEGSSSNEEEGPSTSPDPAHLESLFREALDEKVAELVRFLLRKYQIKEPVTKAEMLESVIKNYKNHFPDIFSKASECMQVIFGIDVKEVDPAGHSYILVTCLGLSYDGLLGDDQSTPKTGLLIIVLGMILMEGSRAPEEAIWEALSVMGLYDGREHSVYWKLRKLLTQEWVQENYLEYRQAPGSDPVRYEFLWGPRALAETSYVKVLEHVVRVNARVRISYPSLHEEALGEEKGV
UniProt Q8NC56, sequence (Q8NC56 whole entry, looked up): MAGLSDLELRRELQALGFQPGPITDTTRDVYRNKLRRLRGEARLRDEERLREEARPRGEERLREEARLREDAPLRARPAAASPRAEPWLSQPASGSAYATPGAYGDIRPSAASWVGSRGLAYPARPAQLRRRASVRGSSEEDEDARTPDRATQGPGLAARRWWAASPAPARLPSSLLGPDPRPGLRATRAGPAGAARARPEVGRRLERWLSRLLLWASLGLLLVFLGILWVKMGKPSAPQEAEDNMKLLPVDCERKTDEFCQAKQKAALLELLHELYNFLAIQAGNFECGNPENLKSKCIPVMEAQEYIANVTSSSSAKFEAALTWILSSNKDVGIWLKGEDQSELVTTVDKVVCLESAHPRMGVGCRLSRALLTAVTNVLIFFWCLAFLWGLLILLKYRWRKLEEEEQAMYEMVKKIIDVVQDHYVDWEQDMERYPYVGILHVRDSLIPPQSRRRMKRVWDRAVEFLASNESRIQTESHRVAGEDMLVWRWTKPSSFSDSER
UniProt Q12906, sequence (Q12906 whole entry, looked up): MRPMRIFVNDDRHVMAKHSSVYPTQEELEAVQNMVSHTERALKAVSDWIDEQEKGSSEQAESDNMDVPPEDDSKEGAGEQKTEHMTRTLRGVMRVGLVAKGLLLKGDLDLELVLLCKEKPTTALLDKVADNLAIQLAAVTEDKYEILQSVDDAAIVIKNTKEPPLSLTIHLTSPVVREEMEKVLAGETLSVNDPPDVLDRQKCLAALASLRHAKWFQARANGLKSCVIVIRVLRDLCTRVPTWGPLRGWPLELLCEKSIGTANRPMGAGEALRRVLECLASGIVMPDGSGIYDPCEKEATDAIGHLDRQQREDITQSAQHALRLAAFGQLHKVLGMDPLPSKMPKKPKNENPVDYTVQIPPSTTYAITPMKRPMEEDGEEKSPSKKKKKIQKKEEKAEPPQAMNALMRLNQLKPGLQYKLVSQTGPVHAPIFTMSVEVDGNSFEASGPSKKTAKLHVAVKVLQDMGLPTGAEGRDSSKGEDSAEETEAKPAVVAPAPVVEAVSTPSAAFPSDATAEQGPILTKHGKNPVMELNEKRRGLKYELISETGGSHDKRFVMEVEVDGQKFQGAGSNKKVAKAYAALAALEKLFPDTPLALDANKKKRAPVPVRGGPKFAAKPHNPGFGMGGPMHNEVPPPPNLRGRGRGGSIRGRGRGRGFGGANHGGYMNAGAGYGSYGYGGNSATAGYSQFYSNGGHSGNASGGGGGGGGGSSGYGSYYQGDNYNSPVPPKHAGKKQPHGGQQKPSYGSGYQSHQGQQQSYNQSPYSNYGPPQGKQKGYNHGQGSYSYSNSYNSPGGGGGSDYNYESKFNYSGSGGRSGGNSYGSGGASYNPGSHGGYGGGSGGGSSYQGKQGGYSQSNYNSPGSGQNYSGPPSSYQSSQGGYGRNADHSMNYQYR
UniProt Q14693, sequence (Q14693 whole entry, looked up): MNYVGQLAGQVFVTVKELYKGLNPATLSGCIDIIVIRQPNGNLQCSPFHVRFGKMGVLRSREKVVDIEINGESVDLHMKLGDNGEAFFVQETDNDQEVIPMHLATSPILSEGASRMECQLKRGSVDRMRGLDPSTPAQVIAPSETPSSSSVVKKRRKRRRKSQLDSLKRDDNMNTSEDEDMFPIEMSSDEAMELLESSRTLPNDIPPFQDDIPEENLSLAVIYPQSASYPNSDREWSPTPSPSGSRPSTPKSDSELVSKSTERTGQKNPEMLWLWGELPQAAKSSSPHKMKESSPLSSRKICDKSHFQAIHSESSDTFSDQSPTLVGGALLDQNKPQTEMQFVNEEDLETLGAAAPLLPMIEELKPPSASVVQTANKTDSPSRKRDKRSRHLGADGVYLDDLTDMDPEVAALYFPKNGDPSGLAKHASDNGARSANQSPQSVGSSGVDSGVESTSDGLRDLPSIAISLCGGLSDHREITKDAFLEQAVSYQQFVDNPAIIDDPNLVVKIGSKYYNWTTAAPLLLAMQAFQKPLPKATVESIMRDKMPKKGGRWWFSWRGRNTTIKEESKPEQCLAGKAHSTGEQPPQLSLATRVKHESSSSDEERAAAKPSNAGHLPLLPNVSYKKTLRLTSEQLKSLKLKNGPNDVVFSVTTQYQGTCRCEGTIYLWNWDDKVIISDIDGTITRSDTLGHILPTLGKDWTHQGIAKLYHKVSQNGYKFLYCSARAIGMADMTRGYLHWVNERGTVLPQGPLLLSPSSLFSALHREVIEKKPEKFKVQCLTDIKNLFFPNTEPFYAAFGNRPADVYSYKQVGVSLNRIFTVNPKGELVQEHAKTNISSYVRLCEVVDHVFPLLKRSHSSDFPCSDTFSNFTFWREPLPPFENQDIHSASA
UniProt Q5SW96, sequence (Q5SW96 whole entry, looked up): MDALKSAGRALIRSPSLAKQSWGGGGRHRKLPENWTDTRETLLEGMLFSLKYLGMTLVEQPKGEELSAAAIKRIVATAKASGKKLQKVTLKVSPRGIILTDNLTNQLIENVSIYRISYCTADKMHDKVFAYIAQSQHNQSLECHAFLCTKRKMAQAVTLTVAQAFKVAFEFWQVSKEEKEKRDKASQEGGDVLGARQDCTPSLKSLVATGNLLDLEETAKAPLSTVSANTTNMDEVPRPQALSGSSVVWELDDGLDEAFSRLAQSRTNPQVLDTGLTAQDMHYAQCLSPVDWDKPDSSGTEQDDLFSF
UniProt P36507, sequence (P36507 whole entry, looked up): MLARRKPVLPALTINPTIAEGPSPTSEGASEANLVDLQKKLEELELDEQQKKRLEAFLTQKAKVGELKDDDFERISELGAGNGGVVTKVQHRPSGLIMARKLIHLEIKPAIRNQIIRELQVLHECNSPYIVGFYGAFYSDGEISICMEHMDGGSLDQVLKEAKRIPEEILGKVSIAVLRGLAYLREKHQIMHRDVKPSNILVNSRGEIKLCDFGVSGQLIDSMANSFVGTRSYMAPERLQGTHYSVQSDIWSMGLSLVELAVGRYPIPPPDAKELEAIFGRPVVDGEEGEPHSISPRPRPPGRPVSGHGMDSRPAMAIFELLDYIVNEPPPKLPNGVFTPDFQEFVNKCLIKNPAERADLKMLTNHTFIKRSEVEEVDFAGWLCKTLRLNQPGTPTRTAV
UniProt Q71SY5, sequence (Q71SY5 whole entry, looked up): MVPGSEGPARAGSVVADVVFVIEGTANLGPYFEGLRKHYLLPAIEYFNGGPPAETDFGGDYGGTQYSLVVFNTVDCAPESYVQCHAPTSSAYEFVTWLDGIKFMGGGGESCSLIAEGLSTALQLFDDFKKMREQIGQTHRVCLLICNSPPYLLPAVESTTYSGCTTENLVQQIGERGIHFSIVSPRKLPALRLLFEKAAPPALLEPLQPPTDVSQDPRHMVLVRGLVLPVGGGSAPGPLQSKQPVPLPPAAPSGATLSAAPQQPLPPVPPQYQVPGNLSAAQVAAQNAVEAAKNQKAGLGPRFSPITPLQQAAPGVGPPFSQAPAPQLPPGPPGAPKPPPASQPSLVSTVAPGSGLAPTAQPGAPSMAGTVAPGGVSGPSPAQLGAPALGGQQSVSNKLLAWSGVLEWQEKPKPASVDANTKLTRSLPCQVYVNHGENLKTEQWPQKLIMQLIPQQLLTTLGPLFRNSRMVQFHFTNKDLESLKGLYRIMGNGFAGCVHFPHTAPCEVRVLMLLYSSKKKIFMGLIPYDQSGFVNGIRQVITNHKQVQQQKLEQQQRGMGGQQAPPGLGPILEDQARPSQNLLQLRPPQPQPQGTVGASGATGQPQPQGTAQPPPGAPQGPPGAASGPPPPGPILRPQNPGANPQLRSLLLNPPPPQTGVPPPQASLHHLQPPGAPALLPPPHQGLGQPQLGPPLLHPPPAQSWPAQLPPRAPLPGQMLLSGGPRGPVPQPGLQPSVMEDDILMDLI
UniProt Q13257, sequence (Q13257 whole entry, looked up): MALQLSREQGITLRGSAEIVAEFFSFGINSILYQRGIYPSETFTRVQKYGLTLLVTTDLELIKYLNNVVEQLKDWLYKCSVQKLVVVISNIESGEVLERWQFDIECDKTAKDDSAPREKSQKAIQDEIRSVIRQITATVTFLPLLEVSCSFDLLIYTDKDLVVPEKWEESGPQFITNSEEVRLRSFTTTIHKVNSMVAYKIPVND
UniProt Q15528, sequence (Q15528 whole entry, looked up): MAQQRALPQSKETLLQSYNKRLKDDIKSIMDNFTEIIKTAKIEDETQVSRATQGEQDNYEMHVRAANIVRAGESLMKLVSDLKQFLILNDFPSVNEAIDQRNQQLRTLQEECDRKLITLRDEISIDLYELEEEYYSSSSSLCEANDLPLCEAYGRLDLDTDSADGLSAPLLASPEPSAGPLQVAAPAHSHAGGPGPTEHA

Target | log2 fold change (IRAK-1-4 Inhibitor I) | log2 fold change (ibrutinib) | log2 fold change [1] | log2 fold change (ralimetinib) | log2 fold change [2] | log2 fold change [3] | log2 fold change [4] | log2 fold change (pinometostat) | log2 fold change [5] | log2 fold change [6]
LNPK (UniProt Q9C0E8) | 0.041 | 0.013 | 0.004 | -0.019 | 0.016 | 0.05 | -0.011 | -0.01 | 0.016 | -0.035
LEMD2 (UniProt Q8NC56) | 0.015 | 0.082 | -0.066 | -0.02 | -0.024 | -0.63 (active) | 0.022 | -0.014 | -0.051 | 0.131
MDN1 (UniProt Q9NU22) | -0.011 | -0.046 | -0.126 | -0.015 | -0.24 | -0.22 | -0.029 | -0.009 | 0.006 | 0.005
MCU (UniProt Q8NE86) | 0.06 | -0.026 | -0.036 | -0.042 | -0.108 | -0.122 | -0.026 | 0.03 | 0.025 | 0.017
LRFN1 (UniProt Q9P244) | 0.105 | -0.018 | – | -0.009 | 0.073 | 0.107 | 0.061 | 0.029 | – | 0.008
IL10RB (UniProt Q08334) | 0.027 | 0.079 | 0.09 | – | -0.09 | 0.063 | – | 0.04 | -0.055 | -0.089
KCT2 (UniProt Q8NC54) | 0.039 | 0.029 | -0.04 | -0.014 | 0.004 | -0.118 | -0.011 | 0.009 | 0.035 | -0.035
MCM10 (UniProt Q7L590) | 0.096 | 0.018 | – | – | -0.115 | 0.015 | – | -0.108 | 0.07 | -0.037
ILF3 (UniProt Q12906) | -0.058 | 0.036 | – | – | 0.191 | – | – | 0.029 | -0.126 | –
KLHDC4 (UniProt Q8TBB5) | -0.008 | -0.011 | -0.008 | 0.062 | 0.002 | 0.065 | 0.017 | 0.199 | -0.123 | 0.159
MGRN1 isoform 2 (UniProt O60291) | 0.062 | -0.003 | 0.116 | -0.015 | – | -0.225 | 0.114 | 0.041 | – | -0.098
MAP2K2 (UniProt P36507) | 0.045 | 0.012 | -0.496 (active) | 0.105 | -0.065 | -0.02 | 0.056 | 0.003 | 0.011 | -0.001
LRBA, A0A494BZW2 | 0.02 | 0.018 | -0.009 | 0.01 | 0 | -0.436 | 0.041 | 0.076 | 0.006 | -0.237
MAPK14 (UniProt Q16539) | -0.048 | 0.016 | 0.793 (active) | 1.52 (active) | – | -0.178 | -0.135 | -0.09 | -0.234 | 0.062
MED17 (UniProt Q9NVC6) | -0.076 | – | -0.371 (active) | 0.12 | -0.022 | -0.209 | 0.119 | 0.124 | -0.056 | 0.182
LUM (UniProt P51884) | -0.038 | – | 0.078 | -0.054 | 0.263 | 0.124 | 0.023 | -0.068 | -0.151 | -0.256
MAD2L1 (UniProt Q13257) | 0 | -0.095 | 0.008 | -0.004 | -0.057 | -0.112 | -0.018 | 0.031 | -0.004 | -0.033

Target | log2 fold change (IRAK-1-4 Inhibitor I) | log2 fold change (ibrutinib) | log2 fold change [1] | log2 fold change (ralimetinib) | log2 fold change [2] | log2 fold change [3] | log2 fold change [4] | log2 fold change (pinometostat) | log2 fold change [5] | log2 fold change [6]
MAP4K2 (UniProt Q12851) | 0.073 | -0.071 | – | – | – | – | – | 0.113 | 0.003 | 0.021
ITPRIP (UniProt Q8IWB1) | -0.063 | 0.059 | -0.013 | 0.005 | 0.007 | -0.074 | 0.082 | -0.005 | -0.001 | 0.022
MED22 (UniProt Q15528) | 0.013 | 0.076 | -0.058 | 0.064 | 0.039 | -0.016 | 0.076 | 0.012 | -0.007 | 0.096
LYN (UniProt P07948) | -0.016 | 0.4 (active) | -0.456 (active) | 0.045 | 0.018 | -0.03 | 0.24 | 0.065 | 0.008 | 0.078
KIF3B (UniProt O15066) | 0.06 | -0.029 | 0.016 | -0.048 | 0.018 | -0.021 | 0.068 | 0.033 | – | -0.008
LMBR1 isoform 3 (UniProt Q8WVP7) | -0.013 | -0.006 | -0.054 | -0.02 | -0.037 | -0.453 | -0.004 | 0.012 | – | -0.244
LDLRAP1 (UniProt Q5SW96) | 0.013 | -0.177 | – | -0.032 | – | -0.541 (active) | 0.028 | 0.318 | – | –
MFSD8 (UniProt Q8NHS3) | 0.062 | 0.13 | 0.036 | 0.19 | 0.067 | -0.446 (active) | 0.08 | 0.101 | – | 0.124
LARP7 isoform 3 (UniProt Q4G0J3) | -0.061 | 0.031 | 0.063 | 0.111 | 0.021 | -0.246 | -0.057 | 0.05 | -0.063 | -0.383 (active)
JAK3 (UniProt P52333) | -0.01 | -0.052 | – | -0.184 | -0.045 | 0.072 | -0.043 | -0.082 | 0.009 | -0.089
LPIN1 isoform 7 (UniProt Q14693) | 0.035 | 0.029 | -0.379 (active) | 0.016 | -0.033 | -0.054 | 0.046 | 0.082 | 0.092 | 0.006
MAP2K5 (UniProt Q13163) | 0.063 | – | -1.19 (active) | 0.066 | – | – | -0.238 | -0.051 | – | –
MFSD11 (UniProt O43934) | 0.015 | 0.006 | -0.029 | – | -0.008 | – | – | -0.009 | 0.031 | 0.095
MAGEA8 (UniProt P43361) | 0.014 | -0.086 | 0.128 | -0.02 | – | -0.146 | 0.068 | 0.024 | 0.077 | -0.265
MED25 isoform 3 (UniProt Q71SY5) | -0.087 | 0.039 | -0.086 | -0.099 | – | 0.016 | -0.061 | 0.173 | -0.03 | 0.053
KCNK5 (UniProt O95279) | -0.033 | 0.019 | – | – | -0.209 | -2.03 (active) | – | 0 | – | –
LGALS8 isoform 2 (UniProt O00214) | -0.027 | -0.262 | 0.049 | – | 0.092 | 0.123 | – | 0.11 | – | 0.096
